# Data as given in publication PMC6919601, “Identification of Plasmodium dipeptidyl aminopeptidase allosteric inhibitors by high throughput screening” (PLoS ONE, 2019).
# The campaign covered roughly 110,000 compounds. About 230 (0.21%) showed an effect of 50% or more. What follows is part of a selection rich in strong results, with near analogues and random picks from the rest.
# Target: DPAP1 (Plasmodium falciparum, UniProt Q8IIJ9)
# Assay: primary screen, percent inhibition; read by cleavage of a fluorogenic dipeptide substrate; higher = more effect of the substance
# Set-up: species or system P. falciparum D10 trophozoite lysates; single well
# 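Further: 30 min substrate incubation versus DMSO and 10 µM JCP410 controls.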
# Chain of DPAP1 (Q8IIJ9 whole entry, looked up): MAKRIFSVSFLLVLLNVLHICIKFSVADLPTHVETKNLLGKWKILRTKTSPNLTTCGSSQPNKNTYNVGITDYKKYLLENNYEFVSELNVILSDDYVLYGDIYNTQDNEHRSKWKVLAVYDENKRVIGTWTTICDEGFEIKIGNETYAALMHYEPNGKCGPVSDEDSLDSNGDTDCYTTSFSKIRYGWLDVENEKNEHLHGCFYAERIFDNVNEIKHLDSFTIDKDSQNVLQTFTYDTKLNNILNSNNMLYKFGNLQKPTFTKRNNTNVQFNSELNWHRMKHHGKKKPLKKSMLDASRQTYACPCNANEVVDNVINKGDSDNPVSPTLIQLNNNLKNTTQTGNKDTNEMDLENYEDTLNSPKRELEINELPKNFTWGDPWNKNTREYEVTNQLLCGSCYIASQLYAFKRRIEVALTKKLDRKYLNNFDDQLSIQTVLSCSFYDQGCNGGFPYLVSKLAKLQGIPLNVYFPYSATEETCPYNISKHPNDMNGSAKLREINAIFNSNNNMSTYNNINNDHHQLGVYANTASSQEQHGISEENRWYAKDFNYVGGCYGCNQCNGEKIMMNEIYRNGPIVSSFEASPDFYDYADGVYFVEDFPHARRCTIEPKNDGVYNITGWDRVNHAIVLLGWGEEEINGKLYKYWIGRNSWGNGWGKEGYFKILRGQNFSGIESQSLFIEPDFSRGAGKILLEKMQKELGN
row,Compound,% Inhibition @ 10 uM [%]
1,N#Cc1c(C(F)(F)F)cc(-c2cccs2)nc1SCC(=O)Nc1ccc(C(N)=O)cc1,-7.55
2,COCCNC(=O)CCNS(=O)(=O)c1ccc(C)cc1,-0.256
3,N#CC1=C(N)SC(N)=C(C#N)C1c1ccco1,51.4
4,COCCN1C(=O)/C(=C/c2ccc(C)cc2)S/C1=N\c1ccccc1,-11.1
5,COc1ccc(C(=O)Sc2nc(C)cc(C)n2)cc1,54.6
6,Cc1cc(Oc2nc3ccccn3c(=O)c2/C=C(\C#N)c2nc3ccccc3[nH]2)ccc1Cl,92.2
7,COCCn1c(=N)c(C(=O)NCC2CCCO2)cc2c(=O)n3cc(C)ccc3nc21 (centres unmarked),94.3
8,Cc1cccc(C(=O)Nc2ccc(S(=O)(=O)N3CCCCC3)cc2)c1,-1.28
9,O=C(CCN1C(=O)C2C3C=CC(C3)C2C1=O)Nc1cccnc1 (centres unmarked),-0.551
10,CC(=O)C1=C(C)OC(N)=C(C#N)C1c1cc2c(cc1[N+](=O)[O-])OCO2 (centres unmarked),-1.29
11,Cc1ccc(-c2nn3c(C4COc5ccccc5O4)nnc3s2)cc1C (centres unmarked),2.89
12,O=C(Nc1ccccc1)N1CCN(c2ccccc2)CC1,1.33
13,Cc1ccc(CNC(=O)c2noc3c2COc2ccccc2-3)cc1,72.8
14,Cc1[nH]c2ccccc2c1CCNC(=S)NC(C)(C)C,-0.431
15,COc1cc2c(NCc3ccccc3)cc(O)c(CC(=O)Nc3ccccc3)c2cc1OC,66.3
16,COc1cc(C2CC(=O)N3CN(Cc4ccco4)CSC3=C2C#N)ccc1O (centres unmarked),17.5
17,Cc1nn(-c2ccccc2)c2sc(C(N)=O)cc12,6.83
18,CC1CCN(S(=O)(=O)c2ccc(NC(=O)C(C)(C)C)cc2)CC1,-6.17
19,Cc1c(C(=O)Nc2nc3c(s2)CCCC3)oc2ccccc12,-2.85
20,CC(C)CNCC(=O)Nc1sc2c(c1C(=O)Nc1ccc(Br)cc1)CCC2,-6.07
21,Cc1ccc2c(c1Br)C1(C(=O)N2)C(C#N)=C(N)Oc2cc(N)ccc21 (centres unmarked),5.35
22,Cc1cc(/C=C2\C(=N)N3N=C(S(C)(=O)=O)SC3=NC2=O)c(C)n1-c1cccc(C(F)(F)F)c1,3.53
23,COc1cc(C)c2c(=O)c(Oc3ccccc3)c(C(F)(F)F)oc2c1,-5.69
24,O=C(NCC1(c2ccccc2)CCCC1)c1noc2c1COc1ccccc1-2,47.2
25,CC(NCC(O)Cn1nnnc1-c1ccccc1)c1ccccc1 (centres unmarked),2.5
26,Clc1ccc(-c2nn3c(C4COc5ccccc5O4)nnc3s2)cc1 (centres unmarked),53.7

row,Compound,% Inhibition @ 10 uM [%]
1,O=C(O)c1cc(C(=O)O)cc(N2C(=O)c3ccc([N+](=O)[O-])cc3C2=O)c1,1.64
2,Fc1ccc2[nH]c3nc(S)nnc3c2c1,56
3,CCCCN(CC)C(=O)c1cc2cc3cc(OC)ccc3nc2s1,-1.55
4,CCCNc1nc(-c2ccc(C)cc2)cs1,3.33
5,COc1ccc(Cl)cc1N(CC(=O)Nc1ccc(C(C)C)cc1)S(C)(=O)=O,0.324
6,COc1ccccc1NC(=O)c1cnc(Nc2nc3ccccc3o2)nc1C,-4.12
7,O=C(O)c1cc2n(n1)C(C(F)(F)F)CC(c1ccccc1)N2 (centres unmarked),-1.32
8,CCOC(=O)c1c(C)nc(C)c(C(=O)OCC)c1-c1ccccc1,1.57
9,COc1ccccc1CC(=N)NOC(=O)c1ccccc1OC,5.37
10,CCOC(=O)/C=C(\C)N1N=C2c3cc(OC)ccc3CCC2C1c1ccc(OC)cc1 (centres unmarked),-4.49
11,COc1cccc(CN2CCN(Cc3cccc(C)c3)CC2)c1OC,-4.16
12,CCOc1ccc(/C=C(\NC(=O)c2ccc(C)cc2)C(=O)Nc2cccc(O)c2)cc1,4.67
13,OC1(c2ccc(Br)cc2)CCN(Cc2cccc(Cl)c2)CC1,-3.6
14,Cc1ccc2nc3c(cc(C(=O)NCC4CCCO4)c(=N)n3CCc3ccccc3)c(=O)n2c1 (centres unmarked),0.279
15,CC(=O)N/C(=C\c1ccccc1)C(=O)Nc1ccc(Cl)cc1,-6.99
16,Cc1cccc(CCNC(=O)c2noc3c2COc2ccccc2-3)c1,75.2
17,Nc1ccc(NC2=C(N3CCCCC3)C(=O)c3ccccc3C2=O)cc1,53.5
18,COc1ccc(C2=N/C(=C\C=C\c3ccccc3)C(=O)O2)cc1,7.01
19,N#Cc1c(-c2ccccc2)cc(C(F)F)nc1S,76.3
20,CCOC(=O)/C=C(\C)N1N=C2c3ccc(OC)cc3CCC2C1c1ccc(F)cc1 (centres unmarked),-1.77
21,N#CC1=C(N)SC(N)=C(C#N)C1c1cccnc1,0.731
22,Cc1cc(C(F)(F)F)nn1CC(=O)Nc1sc2c(c1C#N)CCCCC2,2.76
23,Cn1cc(CC(=O)NCc2ccccn2)c2ccccc21,87.4
24,COc1ccc(CNC(=O)c2cc3c(O)nc4ccc(C)cc4c3s2)cc1,1.72
25,Cc1csc(NC(=O)C(CCS(C)(=O)=O)N2Cc3ccccc3C2=O)n1 (centres unmarked),0.0322
26,O=C(c1ccccn1)c1conc1C(=O)c1ccc(Br)cc1,3.72

row,Compound,% Inhibition @ 10 uM [%]
1,COc1ccc(C2=N/C(=C\c3cccc(C(F)(F)F)c3)C(=O)O2)cc1OC,6.11
2,Cn1c(=O)c2c(nc(CN3CCc4ccccc4C3)n2CCc2ccccc2)n(C)c1=O,2
3,COc1ccccc1/C=C/c1nn2c(C)nnc2s1,2.29
4,CCC1CCCCN1CCCNC(=O)c1cc2cc3cc(OC)ccc3nc2s1 (centres unmarked),1.22
5,CN(C)CCN(Cc1ccccc1)c1ncnc2onc(-c3ccc(F)cc3)c12,-2.52
6,O=C(NCC(=O)N1CCOCC1)c1ccccc1,15.6
7,CC(C)CCOc1ccc(C(=O)CCNC(CC(C)C)C(=O)O)cc1 (centres unmarked),30.1
8,Cc1ccc(S(=O)(=O)Nc2nc3ccccc3nc2N2CCCCC2)cc1,-0.969
9,CC(=O)NS(=O)(=O)c1ccc(NC(=O)COc2ccc(C)cc2)cc1,-0.473
10,Cc1ccc(-c2nc3c4ccccc4nc(S)n3n2)cc1,-7.62
11,O=C(Nc1cccnc1)c1cc2n(n1)C(C(F)(F)F)CC(c1ccc(Br)cc1)N2 (centres unmarked),2.99
12,COc1ccc(CCNC(=O)c2noc3c2COc2ccc(C)cc2-3)cc1OC,-4.07
13,CC(NC(=O)c1noc2c1COc1ccccc1-2)c1ccc2c(c1)OCCO2 (centres unmarked),21.3
14,CN1CCN(C(=O)c2ccc(-c3ccccc3)cc2)CC1,2.6
15,O=C(NCC1CCCO1)c1noc2c1CSc1ccccc1-2 (centres unmarked),19.3
16,Cc1ccc(S(=O)(=O)Nc2nnc(C)s2)cc1,-1.77
17,Cc1ccc(-c2cc(NC(=O)COc3ccc(C(C)C)cc3)on2)cc1,-1.47
18,OC1CCCN(Cc2ccc(OC(F)(F)F)cc2)C1 (centres unmarked),1.62
19,COC(=O)/C(C#N)=C/c1c(Oc2cccc(C)c2C)nc2ccccn2c1=O,-5.1
20,Cn1nc(C(=O)NCc2ccc3c(c2)OCO3)c2c1-c1ccccc1S(=O)(=O)C2,-3.8
21,CCCN1CCC(N2CCC(C)CC2)CC1,-3.74
22,CC1C(C#N)=C(SCC(=O)c2ccc(Cl)cc2)N=C2CC(C)(C)CC(O)=C21 (centres unmarked),45.5
23,OC(COc1ccccc1Cl)CN1CCN(CC(O)COc2ccccc2Cl)CC1 (centres unmarked),0.131
24,Nc1ncnc2c1nc(S(=O)(=O)O)n2Cc1ccccc1,-1.69
25,Cc1cc(S(=O)(=O)N(Cc2ccccc2)Cc2ccccc2Cl)ccc1-n1cnnn1,58.7
26,Cc1cccc(NS(=O)(=O)c2ccccc2)n1,-3.56

row,Compound,% Inhibition @ 10 uM [%]
1,CCOc1ccc(C2CC(=O)N3CN(Cc4ccco4)CSC3=C2C#N)cc1 (centres unmarked),43.4
2,CSC1=C(C#N)C2(CCCCC2)C(C#N)C(=O)N1 (centres unmarked),-0.736
3,Cc1nc2c(c(C)nn2-c2ccccc2)c(C)c1CCC(=O)NCCC(C)C,2.57
4,CC(=O)N1CCN(C2CCc3ccccc3C2)CC1 (centres unmarked),0.217
5,O=c1c2c3c(sc2[nH]c(=S)n1-c1ccc(Cl)cc1)CCC3,62.5
6,C=CC/N=C/C1=C(O)CC(C)(C)CC1=O,-3.06
7,COc1ccc(C(=O)/C=C/c2ccco2)cc1,60.2
8,CCSc1nc(-c2cccs2)cc(C(F)(F)F)c1C#N,82.6
9,CC1CCN(C(=O)Cn2cnc3c(nnn3Cc3ccccc3F)c2=O)CC1,24
10,O=C1/C(=C\c2cccnc2)CN(Cc2ccccc2)C/C1=C\c1cccnc1,0.287
11,O=[N+]([O-])c1c(NCCO)cc(Cl)c2nonc12,5.66
12,C=CCN1C(=O)C(CC(=O)NCC)S/C1=N\c1cccc2ccccc12 (centres unmarked),0.512
13,Cc1nc2c3ccccc3n3c(CCCC(=O)O)nnc3n2n1,-2.92
14,COc1ccc(-c2noc(CCC(=O)NCc3cc(OC)ccc3OC)n2)cc1,0.675
15,COc1ccccc1CNC(=O)Cn1nc(C)n2c(cc3c(OC)cccc32)c1=O,-3.47
16,OCC(O)Cn1c2ccccc2c2ccccc21 (centres unmarked),1.44
17,CC(NC(=O)c1cccs1)c1cc2c(cc1Cl)OCCCO2 (centres unmarked),-1.28
18,COc1ccccc1S(=O)Cc1ccc(C(=O)NCCc2ccc(Cl)cc2)o1 (centres unmarked),-4.96
19,CSc1ccc(C2CC(=O)N3CN(C)CSC3=C2C#N)cc1 (centres unmarked),75
20,CCOC(=O)c1sc(N2C(=O)c3oc4ccccc4c(=O)c3C2c2ccc(O)c(OC)c2)nc1C (centres unmarked),2.16
21,Cc1onc(-c2ccccc2Cl)c1C(=O)NCc1ccc2c(c1)OCO2,-6.92
22,N#CC1=C2SCN(Cc3ccco3)CN2C(=O)CC1c1cccc2ccccc12 (centres unmarked),45.5
23,NCCSc1nnc2c(n1)[nH]c1ccccc12,77.5
